14-3-3 Bad inh – inhibitors of 14-3-3 zeta/Bad binding, primary screen, biochemical, TR-FRET, bovine 14-3-3 zeta; 14-3-3 protein zeta/delta (Bos taurus), P63103; TR-FRET 14-3-3zeta/Dy647-pBad peptide displacement, 1 h; inhibition, % at 21.7 µM; 220,000 compounds, 0.71% hits; AID 781, 2007;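 active means inhibition above about 70%, limit read from the data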
Target sequence (P63103 whole entry, looked up): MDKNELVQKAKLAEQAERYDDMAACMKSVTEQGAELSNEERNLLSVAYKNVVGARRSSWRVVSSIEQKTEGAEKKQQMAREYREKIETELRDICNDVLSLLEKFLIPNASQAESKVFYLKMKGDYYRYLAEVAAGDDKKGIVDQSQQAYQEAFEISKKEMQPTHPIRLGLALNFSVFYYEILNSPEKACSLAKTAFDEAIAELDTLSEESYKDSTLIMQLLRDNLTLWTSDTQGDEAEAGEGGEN
Mcl-1 Bim block – inhibitors of Bim peptide binding to Mcl-1, primary screen, biochemical, bead-based flow cytometry, multiplex; Induced myeloid leukemia cell differentiation protein Mcl-1 (Homo sapiens), Q07820; Bim peptide-Mcl-1 binding; inhibition, % at 10 µM; 190,000 compounds, 0.1% hits; in the data active means inhibition above about 40%
Target sequence (Q07820 whole entry, looked up): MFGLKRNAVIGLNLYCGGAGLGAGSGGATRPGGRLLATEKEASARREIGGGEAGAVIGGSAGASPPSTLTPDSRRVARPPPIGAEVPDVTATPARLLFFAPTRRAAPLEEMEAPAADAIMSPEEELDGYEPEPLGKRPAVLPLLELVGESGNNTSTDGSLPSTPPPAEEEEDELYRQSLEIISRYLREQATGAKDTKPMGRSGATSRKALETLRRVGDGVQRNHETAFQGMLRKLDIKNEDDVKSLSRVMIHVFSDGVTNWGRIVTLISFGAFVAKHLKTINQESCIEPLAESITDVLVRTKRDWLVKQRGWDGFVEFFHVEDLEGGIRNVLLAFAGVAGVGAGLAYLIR
Mcl1-Bid inh – Mcl-1/Bid binding inhibitors, primary screen, biochemical, TR-FRET, 1536-well. Induced myeloid leukemia cell differentiation protein Mcl-1 (Homo sapiens), Q07820. inhibition, % at 21.7 µM. TR-FRET Mcl-1/Bid-Dy647 peptide binding. AID 1021, 2008. 220,000 compounds, 0.97% hits;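 active means compounds that cut the binding signal by more than half at the single screening dose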;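 further: His-tagged Mcl-1 with europium anti-His antibody binding Bid BH3 peptide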
Pf gametocyte – late stage P. falciparum gametocyte viability inhibitors, primary screen, ATP luminescence, HTS; inhibition, % at 10.9 µM; AID 743093, 2013; 150,000 compounds, 0.065% hits; P. falciparum stage V gametocytes, 24 h;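 active means inhibition above the mean plus 3 SD of compounds within the control limits, set per campaign, cut at about 38% in these data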
eIF4E-4G inh – eIF4E–eIF4G protein interaction inhibitors, primary screen, biochemical, uHTS, TR-FRET, eIF4GI fragment; Eukaryotic translation initiation factor 4E (Mus musculus) + Eukaryotic translation …; TR-FRET eIF4E-eIF4GI(517-606) binding, 2 h; inhibition, % at 21.7 µM; 220,000 compounds, 0.37% hits;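 active means inhibition above about 30%, limit read from the data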
Mcl1-Noxa inh – Mcl-1/Noxa binding inhibitors, primary screen, biochemical, TR-FRET, 1536-well; Induced myeloid leukemia cell differentiation protein Mcl-1 (Homo sapiens), Q07820; TR-FRET Mcl-1/Noxa peptide binding, 2 h; 220,000 compounds, 1.5% hits; inhibition, % at 21.7 µM;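 active means compounds that cut the protein-peptide binding signal by more than 50% relative to plate controls in a single-dose test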;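 further: His-tagged Mcl-1 with rhodamine Noxa BH3 peptide and terbium anti-His antibody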
Numbers stand for hits; i = inactive; nt = not tested or not shown; [ ] = another dose, or the depositor's remark. Sampled rows, rich in hits. Any-hit rate of the full collection: about 2.7%.

SMILES	14-3-3 Bad inh	Mcl-1 Bim block	Mcl1-Bid inh	Pf gametocyte	eIF4E-4G inh	Mcl1-Noxa inh
Cc1cccc(NC(=O)c2cc(NC(=O)C3CCCCC3C(=O)O)ccc2N2CCCCC2)c1 (configuration not stated)	i	i	i	i	i	i
OC1CCNC(=S)N1c1ccccc1 (configuration not stated)	i	i	i	i	i	i
COCCCNC(=O)c1ccc2c3c(onc13)-c1ccccc1C2=O	i	nt	i	nt	i	55
COc1cc(CN(C(=O)c2ccco2)c2ccc(C)cc2)ccc1O	i	i	i	i	36.9[fluorescence artefact?]	i
CCN(CC)C(=O)CSc1nc2ccccc2c(=O)n1-c1cccc(OC)c1	i	i	i	nt	i	i
COc1ccc(-c2csc(Nc3ncccc3C)n2)cc1OC	i	i	i	nt	i	i
Brc1ccc(C2=Nc3cccc4cccc(c34)N2)o1	i	i	i	i	i	55.1
CC(C)c1ccc(S(=O)(=O)/N=C2/C=C(Sc3ncn[nH]3)C(=O)c3ccccc32)cc1	79[fluorescence artefact?]	i	i	nt	i	105
Cc1cccc(N(Cc2cc3ccccc3[nH]c2=O)S(C)(=O)=O)c1	i	i	i	i	i	i
O=C(O)CNC(=O)c1ccccc1Br	i	i	i	i	i	i
Cc1ccc(NC(=O)CN2CCc3ccccc3C2)cc1F	i	nt	98	i	i	i
CCOc1ccc(-c2[nH]ncc2-c2csc(C)n2)c(O)c1	i	i	i	i	i	i
CS(=O)(=O)NCCCCCCNS(C)(=O)=O	i	i	i	i	i	i
CC(C)(C)c1ccc(NC(=O)c2ccccc2)c([N+](=O)[O-])c1	i	i	i	nt	i	i
O=C(Nc1ccc(Cl)c([N+](=O)[O-])c1)c1cnccn1	i	i	i	i	i	64
S=c1[nH]nc(-c2ccc3ccccc3n2)n1-c1ccc2ncccc2c1	i	i	i	i	i	70
NC(CC(=O)O)c1ccc(Br)cc1 (configuration not stated)	i	i	i	nt	i	i
O=C(CSc1ncn(-c2ccccc2)n1)N1CCc2ccccc21	i	i	i	nt	31[fluorescence artefact?]	i
COc1cccc2c(=S)c(CCC(C)=O)c(C)[nH]c12	i	i	i	i	i	99.8
COC1=C(OC)C(=O)C(CCCCCCCCCCO)=C(C)C1=O	i	i	i	nt	i	55
CCCCCSc1nnc2c(n1)OC(c1cccn1C)N(C(C)=O)c1ccccc1-2 (configuration not stated)	i	i	98	nt	i	i
COc1ccc(CC(=O)Nc2nnc(C(C)C)s2)cc1	i	i	i	i	47	i
COc1ccc(S(=O)(=O)c2c(N)n(Cc3ccco3)c3nc4ccccc4nc23)cc1	i	i	i	nt	i	57
Cc1ccc(-n2cc(C(=O)O)c(=O)cc2C)c(C)c1	i	i	i	i	i	i
CCC1CCCCN1S(=O)(=O)c1ccc(S(=O)(=O)N(Cc2ccccn2)CC2CCCO2)cc1 (configuration not stated)	i	i	i	i	i	90
SMILES	14-3-3 Bad inh	Mcl-1 Bim block	Mcl1-Bid inh	Pf gametocyte	eIF4E-4G inh	Mcl1-Noxa inh
CCN(CC)c1ccc(-c2n[nH]c(=S)n2-c2ccccc2)cc1	i	i	i	nt	i	i
CC(=O)Nc1ccc(S(=O)(=O)NCC(C)NS(=O)(=O)c2ccc(NC(C)=O)cc2)cc1 (configuration not stated)	i	i	i	i	i	i
Brc1cccc2sc(N3CCN(c4ccccc4)CC3)nc12	87.1	i	i	i	i	i
CC1CCCCC12NC(=O)N(CC(=O)Nc1sc3c(c1C(N)=O)CCC3)C2=O (configuration not stated)	i	i	i	i	i	82.3
CN(CCN(C)C(C)(C)C)C(=O)C(c1ccccc1)c1ccccc1	i	nt	74	i	i	i
COc1ccc(C2CC(c3ccc(Br)cc3)Nc3nc(N)nn32)cc1 (configuration not stated)	i	i	i	i	i	i
Cc1[nH]c2ccccc2c1CN1CCc2ccccc2C1	i	i	51	nt	i	nt
COc1cccc(C(=O)/C=C/Nc2ccc(S(=O)(=O)Nc3onc(C)c3C)cc2)c1	i	66	i	i	i	i
O=C(c1cccc(N2C(=O)C3C4C=CC(C4)C3C2=O)c1)N1CCN(c2ccccc2)CC1 (configuration not stated)	i	i	i	i	i	i
O=C1CC2C(=O)NCCN2C(=NC(=O)c2ccccc2)N1 (configuration not stated)	i	i	i	nt	i	i
Cc1cc(Cl)ccc1OCC(=O)NCC(=O)N/N=C/c1ccco1	i	i	i	nt	i	i
Cc1ccc2nc(-c3ccc(NC(=O)COC(=O)c4ccc([N+](=O)[O-])o4)cc3)sc2c1	i	i	62	i	i	71
COc1ccccc1OCC(=O)N1CC2(C)CC1CC(C)(C)C2 (configuration not stated)	i	i	i	nt	i	i
O=C(CSc1nnnn1-c1ccc(Cl)c(C(=O)O)c1)NC(c1ccccc1)c1ccccc1	i	nt	i	i	i	i
O=C(COC(=O)CCC(=O)c1ccc(F)cc1)NCc1ccco1	i	i	i	i	i	i
COc1ccc(C(=O)NNC(=O)c2ccncc2)cc1	i	i	i	i	i	61
Cc1ccc(C(=O)NCCSc2ccc(Cl)cc2)cc1S(=O)(=O)Nc1ccccc1	i	i	i	i	i	i
CCOC(=O)C(NCCCCl)c1ccccc1 (configuration not stated)	73	i	i	i	i	i
Fc1cc(F)cc(NC(=S)Nc2ccccc2N2CCOCC2)c1	i	i	i	nt	i	i
CCOC(=O)c1c(NC(=O)CSc2ncnc3ccccc23)sc(C)c1C	i	i	59	i	i	i
Cc1ccc(C)c(NC(=O)CN(C)C(=O)[C@@H](NC(=O)c2ccc(C(C)(C)C)cc2)C(C)C)c1	i	i	i	nt	i	i
Cc1cc(=O)[nH]c(SCC(=O)NCC2CCCCC2)c1C#N	i	i	i	i	i	i
O=C(O)c1cccc(-c2ccc(/C=N/Nc3ccc([N+](=O)[O-])cc3)o2)c1	i	nt	i	i	i	i
CC(=O)Nc1ccc(/C=N/NC(=O)c2cc(-c3ccco3)nc3ccccc23)cc1	i	nt	i	i	i	i
COC(=O)c1cc(O)cc(OC)c1C(=O)c1c(O)cc(C)cc1O	i	nt	i	nt	i	i
CN(C)CCC1Sc2ccccc2Oc2ccccc21 (configuration not stated)	i	i	58	i	i	i

Screens (PubChem)
